Data published in PubChem BioAssay (EPA / NIEHS).
Activity calls are given as the source filed them. The calls were made as follows: active = hit-call score of the fitted dose curve at least 0.9, where 1 is the maximum; inactive = score below 0.9.

What was measured:
[1] = read-out: Matrix Metallopeptidase 1 (MMP1), MMP1 (gene 4312); assay: BSK_hDFCGF_MMP1: BioMAP Diversity Plus: hDFCGF Assay for Matrix Metallopeptidase 1 (MMP1) Biomarker Activity (AID 2283064); conditions: primary human foreskin fibroblasts; actives raise or lower the signal
Procedure, shortened: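 Primary human foreskin fibroblasts exposed to chemicals for 24 h; MMP1 measured by ELISA. Cytotoxicity tracked by SRB staining in parallel cultures; bidirectional fit relative to DMSO.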

[2] = read-out: Vascular cell adhesion molecule 1 (VCAM1), VCAM1 (gene 7412); assay: BSK_hDFCGF_VCAM1: BioMAP Diversity Plus: hDFCGF Assay for Vascular cell adhesion molecule 1 (VCAM1) Biomarker Activity (AID 2283065); conditions: primary human foreskin fibroblasts; actives raise or lower the signal;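 as to AC50: VCAM-1 protein level quantified by ELISA after 24 h chemical exposure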
Procedure, shortened: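 ELISA read-out of VCAM-1 on human skin fibroblasts, 24 h post-dose; gain or loss of signal fitted bidirectionally against DMSO baseline.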

[3] = read-out: Plasminogen activator inhibitor-1 (PAI1), SERPINE1 (gene 5054); assay: BSK_hDFCGF_PAI1: BioMAP Diversity Plus: hDFCGF Assay for Plasminogen activator inhibitor-1 (PAI1) Biomarker Activity (AID 2283066); conditions: primary human foreskin fibroblasts; actives raise or lower the signal
Procedure, shortened: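 PAI-1 levels, determined by ELISA, served as the endpoint in human foreskin fibroblast cultures exposed to compound for 24 h, with DMSO as baseline.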

[4] = read-out: Intercellular Adhesion Molecule 1 (ICAM1), ICAM1 (gene 3383); assay: BSK_KF3CT_ICAM1: BioMAP Diversity Plus: KF3CT Assay for Intercellular Adhesion Molecule 1 (ICAM1) Biomarker Activity (AID 2283067); conditions: primary human keratinocytes with fibroblasts; actives raise or lower the signal
Procedure, shortened: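 ELISA readout of ICAM-1; KF3CT human skin co-culture (keratinocytes + foreskin fibroblasts), 24 h post-dose; gain/loss fit vs DMSO baseline.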

[5] = read-out: Interferon-gamma inducible Protein 10 (IP10), CXCL10 (gene 3627); assay: BSK_KF3CT_IP10: BioMAP Diversity Plus: KF3CT Assay for Interferon-gamma inducible Protein 10 (IP10) Biomarker Activity (AID 2283068); conditions: primary human keratinocytes with fibroblasts; actives raise or lower the signal
Procedure, shortened: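 Signal is secreted/surface IP-10 by ELISA in a human primary skin co-culture of keratinocytes and foreskin fibroblasts, taken 24 h post-dosing; DMSO served as negative control.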

[6] = BSK_KF3CT_SRB: Viability Assessment in the BioMAP Diversity Plus: KF3CT Assay (AID 2283069); conditions: primary human keratinocytes with fibroblasts;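 also: total protein by sulforhodamine B staining as a cytotoxicity measure; read 24 h after compound addition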
Procedure, shortened: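 Human keratinocyte and foreskin fibroblast co-culture exposed to chemical for 24 h. Total protein measured in parallel cultures by 0.1% sulforhodamine B staining after 10% TCA fixation, read at 560 nm; bidirectional fit relative to DMSO.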

[7] = read-out: Interleukin-1 alpha (IL1a), IL1A (gene 3552); assay: BSK_KF3CT_IL1a: BioMAP Diversity Plus: KF3CT Assay for Interleukin-1 alpha (IL1a) Biomarker Activity (AID 2283070); conditions: primary human keratinocytes with fibroblasts; actives raise or lower the signal
Procedure, shortened: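 Primary human keratinocyte plus foreskin fibroblast co-culture, dosed and measured at 24 h in 96-well plates. IL-1a level quantified by ELISA; bidirectional fit relative to DMSO.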

[8] = read-out: TIMP metallopeptidase inhibitor 2 (TIMP2), TIMP2 (gene 7077); assay: BSK_KF3CT_TIMP2: BioMAP Diversity Plus: KF3CT Assay for TIMP metallopeptidase inhibitor 2 (TIMP2) Biomarker Activity (AID 2283071); conditions: primary human keratinocytes with fibroblasts; actives raise or lower the signal
Procedure, shortened: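 Keratinocyte–fibroblast co-culture, 24 h exposure; TIMP-2 ELISA, DMSO-normalised bidirectional fit. Parallel SRB (0.1%, TCA-fixed, 560 nm) total-protein staining gauges cytotoxicity.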

[9] = read-out: Transforming growth factor beta 1 (TGFb1), TGFB1 (gene 7040); assay: BSK_KF3CT_TGFb1: BioMAP Diversity Plus: KF3CT Assay for Transforming growth factor beta 1 (TGFb1) Biomarker Activity (AID 2283072); conditions: primary human keratinocytes with fibroblasts; actives raise or lower the signal
Procedure, shortened: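 Signal changes in either direction, relative to DMSO, define activity here. TGF-b1 is read by ELISA from a human keratinocyte-fibroblast co-culture 24 h post-dose.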

[10] = read-out: C-C motif chemokine 2 (Homo sapiens) (UniProt P13500); assay: BSK_KF3CT_MCP1: BioMAP Diversity Plus: KF3CT Assay for Monocyte Chemoattractant Protein 1 (MCP1/CCL2) Biomarker Activity (AID 2283073); conditions: primary human keratinocytes with fibroblasts; actives raise or lower the signal
Procedure, shortened: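 KF3CT skin co-culture (keratinocytes/foreskin fibroblasts), 24 h post-dose; MCP-1 by ELISA; gain/loss of signal fit bidirectionally vs DMSO baseline.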

[11] = read-out: Matrix Metallopeptidase 9 (MMP9), MMP9 (gene 4318); assay: BSK_KF3CT_MMP9: BioMAP Diversity Plus: KF3CT Assay for Matrix Metallopeptidase 9 (MMP9) Biomarker Activity (AID 2283074); conditions: primary human keratinocytes with fibroblasts; actives raise or lower the signal;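 as to AC50: MMP9 protein level quantified by ELISA in the co-culture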
Procedure, shortened: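 Human keratinocyte and foreskin fibroblast co-culture exposed to chemicals for 24 h; MMP9 biomarker measured by ELISA, bidirectional fitting relative to DMSO; cytotoxicity tracked by SRB total protein staining in parallel cultures.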

[12] = read-out: urokinase plasminogen activator (uPA), PLAU (gene 5328); assay: BSK_KF3CT_uPA: BioMAP Diversity Plus: KF3CT Assay for urokinase plasminogen activator (uPA) Biomarker Activity (AID 2283075); conditions: primary human keratinocytes with fibroblasts; actives raise or lower the signal
Procedure, shortened: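 Primary human keratinocyte/foreskin fibroblast co-culture exposed to chemical; uPA measured by ELISA at 24 h. Bidirectional fit versus DMSO, with parallel SRB total-protein staining for cytotoxicity.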

CD40, CD40 (gene 958) = assay: BSK_LPS_CD40: BioMAP Diversity Plus: LPS Assay for CD40 Biomarker Activity (AID 2283076); conditions: primary human HUVEC with PBMC; actives raise or lower the signal
Procedure, shortened: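 ELISA readout of CD40 in HUVEC/PBMC co-culture (BSK_LPS system), 24 h post-dosing; bidirectional curve fit, DMSO baseline; parallel SRB total-protein staining for cytotoxicity.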

[13] = read-out: E-selectin (Homo sapiens) (UniProt P16581); assay: BSK_LPS_Eselectin: BioMAP Diversity Plus: LPS Assay for Eselectin Biomarker Activity (AID 2283077); conditions: primary human HUVEC with PBMC; actives raise or lower the signal
Procedure, shortened: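 ELISA readout of E-selectin, 24 h post-dose, HUVEC + PBMC co-culture (LPS system). Gain or loss of signal vs DMSO baseline, bidirectional fit.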

[14] = read-out: Interleukin-8 (IL8), CXCL8 (gene 3576); assay: BSK_LPS_IL8: BioMAP Diversity Plus: LPS Assay for Interleukin-8 (IL8) Biomarker Activity (AID 2283078); conditions: primary human HUVEC with PBMC; actives raise or lower the signal
Procedure, shortened: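 HUVEC + PBMC co-culture, LPS-activated; test chemicals dosed, IL-8 read by ELISA at 24 h. Bidirectional curve fit vs DMSO baseline (gain or loss of signal).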

[15] = BSK_LPS_SRB: Viability Assessment in the BioMAP Diversity Plus: LPS Assay (AID 2283079); conditions: primary human HUVEC with PBMC;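 also: total protein by sulforhodamine B absorbance as a cytotoxicity measure; measured one day after compound addition; fitted in both directions against DMSO so loss or gain of signal counts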
Procedure, shortened: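 HUVEC + PBMC co-culture, LPS-stimulated; compound 24 h. 10% TCA fix, 0.1% SRB stain, A560. Bidirectional fit vs DMSO.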

[16] = read-out: Interleukin-1 alpha (IL1a), IL1A (gene 3552); assay: BSK_LPS_IL1a: BioMAP Diversity Plus: LPS Assay for Interleukin-1 alpha (IL1a) Biomarker Activity (AID 2283080); conditions: primary human HUVEC with PBMC; actives raise or lower the signal
Procedure, shortened: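 HUVEC/PBMC co-culture, LPS system; 24 h after dosing; IL-1a by ELISA; gain or loss of signal fitted bidirectionally vs DMSO baseline.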

[17] = read-out: Monocyte Chemoattractant Protein-1 (MCP1), CCL2 (gene 6347); assay: BSK_LPS_MCP1: BioMAP Diversity Plus: LPS Assay for Monocyte Chemoattractant Protein-1 (MCP1) Biomarker Activity (AID 2283081); conditions: primary human HUVEC with PBMC; actives raise or lower the signal
Procedure, shortened: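 ELISA read-out of MCP-1 after 24 h chemical dosing of a human umbilical vein endothelial cell/peripheral blood mononuclear cell co-culture stimulated with LPS. Gain or loss of signal fitted relative to DMSO controls.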

[18] = BSK_LPS_PGE2: BioMAP Diversity Plus: LPS Assay for Prostaglandin E2 (PGE2) Biomarker Activity (AID 2283082); conditions: primary human HUVEC with PBMC; actives raise or lower the signal
Procedure, shortened: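 Endpoint derived from bidirectional curve fitting versus DMSO of ELISA-measured PGE2 in LPS-stimulated human primary vascular co-culture (HUVEC with PBMC) harvested at 24 h.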

[19] = read-out: Macrophage colony-stimulating factor (MCSF), CSF1 (gene 1435); assay: BSK_LPS_MCSF: BioMAP Diversity Plus: LPS Assay for Macrophage colony-stimulating factor (MCSF) Biomarker Activity (AID 2283083); conditions: primary human HUVEC with PBMC; actives raise or lower the signal
Procedure, shortened: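 HUVEC + PBMC co-culture (human primary), 24 h post-dose; M-CSF by ELISA; gain/loss of signal fitted bidirectionally vs DMSO baseline.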

Measured: AC50

Sequence of E-selectin (Homo sapiens) (P16581 whole entry, looked up): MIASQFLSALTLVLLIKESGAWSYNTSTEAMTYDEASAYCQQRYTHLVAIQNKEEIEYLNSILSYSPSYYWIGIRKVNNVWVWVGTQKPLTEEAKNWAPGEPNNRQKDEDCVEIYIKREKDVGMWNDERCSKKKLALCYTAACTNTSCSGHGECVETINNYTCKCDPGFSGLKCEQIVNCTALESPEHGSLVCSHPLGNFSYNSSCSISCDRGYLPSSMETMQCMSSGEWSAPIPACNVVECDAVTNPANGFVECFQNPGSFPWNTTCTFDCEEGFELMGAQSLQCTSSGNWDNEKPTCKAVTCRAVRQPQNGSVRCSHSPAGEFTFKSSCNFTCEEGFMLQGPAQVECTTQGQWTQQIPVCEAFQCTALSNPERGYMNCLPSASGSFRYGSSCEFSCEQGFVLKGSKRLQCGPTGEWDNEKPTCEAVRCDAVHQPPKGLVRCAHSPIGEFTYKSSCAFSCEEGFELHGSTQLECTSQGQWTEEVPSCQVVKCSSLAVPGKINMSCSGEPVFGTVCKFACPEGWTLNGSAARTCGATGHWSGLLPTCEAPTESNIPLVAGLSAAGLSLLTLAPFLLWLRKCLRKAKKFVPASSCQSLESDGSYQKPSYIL

O=C1c2ccccc2C(=O)N1CCc1noc(-c2ccc(CN3CCCCCC3)s2)n1
inactive: all assays above

CCCCOC(=O)CC(CC(=O)OCCCC)(OC(C)=O)C(=O)OCCCC
inactive: all assays above

O=C1CCC(C2CCCCC2)CC1
active: [1] 33.3 µM | [2] 31.6 µM | [3] 31.7 µM | [5] 31.5 µM | [10] 29.6 µM | [11] 31.8 µM
inactive: all other assays above
